From publication PMC5540273 (PLoS ONE, 2017)

How the values were obtained:
Details in all cases: concentration: 1 μM, replicates: in singlicate; n = 1
[1] = test system: EPHB3
[2] = test system: EPHB4
[3] = test system: EPHB6
[4] = test system: ERBB2
[5] = test system: ERBB3
[6] = test system: ERBB4
[7] = test system: T1, ERK1
T1 construct: gene MAPK3

[8] = test system: T2, ERK2
T2 construct: gene MAPK1

[9] = test system: T3, ERK3
T3 construct: gene MAPK6

[10] = test system: T4, ERK4
T4 construct: gene MAPK4
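Also: KINOMEscan kinase panel screen.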

## COc1cc2ncn(-c3cc(OCc4ccc(S(C)(=O)=O)cc4)c(C(N)=O)s3)c2cc1OC [GW869979]
[1]
  %Inh: 0%
[2]
  %Inh: 0%
[3]
  %Inh: 38%
[4]
  %Inh: 0%
[5]
  %Inh: 11%
[6]
  %Inh: 0%
[7]
  %Inh: 10%
[8]
  %Inh: 2%
[9]
  %Inh: 6%
[10]
  %Inh: 0%

## COC(=O)c1c(-c2ccccc2)c2cc(Br)ccc2c(=O)n1Cc1ccc(NC(=O)CCC(=O)O)cc1
[1]
  %Inh: 19%
[2]
  %Inh: 13%
[3]
  %Inh: 14%
[4]
  %Inh: 57%
[5]
  %Inh: 0%
[6]
  %Inh: 0%
[7]
  %Inh: 0%
[8]
  %Inh: 29%
[9]
  %Inh: 3%
[10]
  %Inh: 3%

## Nc1ncnc2c1ncn2-c1cccc(F)c1 [SKF-97560]
[1]
  %Inh: 0%
[2]
  %Inh: 0%
[3]
  %Inh: 25%
[4]
  %Inh: 1%
[5]
  %Inh: 20%
[6]
  %Inh: 0%
[7]
  %Inh: 9%
[8]
  %Inh: 0%
[9]
  %Inh: 13%
[10]
  %Inh: 2%

## CCS(=O)c1ccc(-c2coc3ccc(-c4nnc(C)o4)cc23)cc1 (stereo not shown)
[1]
  %Inh: 0%
[2]
  %Inh: 9%
[3]
  %Inh: 3%
[4]
  %Inh: 8%
[5]
  %Inh: 3%
[6]
  %Inh: 9%
[7]
  %Inh: 0%
[8]
  %Inh: 13%
[9]
  %Inh: 0%
[10]
  %Inh: 0%
